Records with an inconclusive call do not appear. A call without a number means that no potency is given here. Activity calls are given as the source filed them. Calls come from the whole dose curve; as a rule, active = well fitted inhibition curve with a large enough effect; inconclusive = small, poorly fitted or top-dose-only effect; inactive = flat fitted curve, though single readings scatter.
Test system: astro (control astrocytes)
Assay: Drug repurposing screens with cells derived from glioblastoma tumor samples (AID 1345199); note: nearly all actives have a fitted effect of over 40% in size
Conditions: viability, ATP luminescence, 48 h; series mostly up to 45.9 µM
Procedure: CD133+ cells were isolated from GBM patient biopsies and cultured as neurospheres. Neurospheres from four patients were used to screen the NCATS pharmaceutical collection (NPC) library of approved drugs and bioactive compounds. […] The neurospheres were incubated with drugs for 48 hours in 1536-well format, then assayed with an ATP content cell viability assay. […] These hits were cherry picked to confirm activity in the four original GBM lines screened plus three other slower growing GMB lines (unable to yield enough cells for a full primary screen). Variable activities of the confirmed primary hits in the different GBM patient lines were observed. The patient line 206 responded to the greatest number of compounds and line 923 responded to the least amount of active compounds.
Potency is the fitted concentration of half-maximal effect.

Structure (SMILES) | Potency
C[C@]12CC[C@@H]3c4ccc(O)cc4CC[C@H]3[C@@H]1C[C@@H](O)[C@@H]2O | inactive
CCCCOc1ccc(C(=O)CCN2CCCCC2)cc1 | inactive
CCCCCC=CCC=CCCCCCCCC(=O)OCC | inactive
Cc1c(N(C)CS(=O)(=O)O)c(=O)n(-c2ccccc2)n1C | inactive
CCCC1O[C@@H]2C[C@H]3[C@@H]4CCC5=CC(=O)C=C[C@]5(C)[C@H]4[C@@H](O)C[C@]3(C)[C@]2(C(=O)CO)O1 (stereo not given in full) | inactive
CC(C)(C(=O)c1cccnc1)c1cccnc1 | inactive
O=c1ccc2ccccc2o1 | inactive
C[n+]1c2cc(N)ccc2cc2ccc(N)cc21 (tested in a mixture with another compound) | 11.2 µM (active)
O=S1(=O)c2cccc3cccc(c23)N1CCCN1CCN(c2ccc(F)cc2)CC1 | inactive
C[C@H](CCC(=O)O)[C@H]1CC[C@H]2[C@@H]3C(=O)C[C@@H]4CC(=O)CC[C@]4(C)[C@H]3CC(=O)[C@]12C | inactive
O=C1OC2(c3ccc(O)cc3Oc3cc(O)ccc32)c2ccccc21 | inactive
Cc1ccc(C(=O)C(C)CN2CCCCC2)cc1 (stereo not given) | inactive
COCc1c(C(C)C)nc(C(C)C)c(/C=C/[C@@H](O)C[C@@H](O)CC(=O)O)c1-c1ccc(F)cc1 | 0.1 µM (active)
CC(C)(C)CC(C)(C)c1ccc(OCCOCC[N+](C)(C)Cc2ccccc2)cc1 | 20 µM (active)
CCCCCCCCCCCCCCCCCC(=O)OCC(O)CO (stereo not given) | inactive
CC1(C)CCC(NC(=O)[C@@H](N)CCC(=O)O)CC1 | inactive
NC(CS)C(=O)O (stereo not given) | inactive
CCOc1ccc(NC(=O)CC(C)O)cc1 (stereo not given) | inactive
CCN1CCC[C@H]1CNC(=O)c1c(OC)ccc(Br)c1OC | inactive
N[C@@H](Cc1cnc[nH]1)C(=O)O | inactive

Structure (SMILES) | Potency
Cc1ccc(O)c2ncccc12 | inactive
C#C[C@]1(O)CC[C@H]2[C@@H]3CCC4=CC(=O)CC[C@@H]4[C@H]3CC[C@@]21C | inactive
OC[C@@H](O)[C@@H](O[C@@H]1O[C@H](CO)[C@H](O)[C@H](O)[C@H]1O)[C@H](O)[C@@H](O)CO | inactive
CN1CCC[C@@H]1c1cccnc1 | inactive
Cc1onc(-c2c(Cl)cccc2Cl)c1C(=O)N[C@@H]1C(=O)N2[C@@H]1SC(C)(C)[C@@H]2C(=O)O | inactive
CNCCC=C1c2ccccc2CCc2ccccc21 | 11.2 µM (active)
C[N+]1(CCCCC[N+]2(C)CCCC2)CCCC1 | inactive
COc1cc(N)c(Cl)cc1C(=O)NC1CCN(CCCOc2ccc(F)cc2)CC1OC (stereo not given) | inactive
CN(C)C(=S)SC(=S)N(C)C | inactive
COc1c2occc2c(OC)c2c(=O)cc(C)oc12 | inactive
CCN(CC)C(=O)N1CCN(C)CC1 | inactive
CC(=O)OCC(=O)[C@@]1(O)CC[C@H]2[C@@H]3CCC4=CC(=O)C=C[C@]4(C)[C@H]3[C@@H](O)C[C@@]21C | inactive
CC1(C)OC[C@@H](COC(=O)CCc2ccc(OC[C@@H](O)CNCCNC(=O)N3CCOCC3)cc2)O1 | inactive
Cc1c(C(N)=O)cc([N+](=O)[O-])cc1[N+](=O)[O-] | inactive
CCCCC1=NC2(CCCC2)C(=O)N1Cc1ccc(-c2ccccc2-c2nn[nH]n2)cc1 | inactive
CCCCCCC[N+](CC)(CC)CCCCc1ccc(Cl)cc1 | 8.91 µM (active)
O=C(O)CCCCC(=O)O | inactive
O=C1c2ccccc2C(=O)C1c1ccccc1 | inactive
CN1C(CCl)Nc2cc(Cl)c(S(N)(=O)=O)cc2S1(=O)=O (stereo not given) | inactive
CC(=O)N(O)CCCCCNC(=O)CCC(=O)N(O)CCCCCNC(=O)CCC(=O)N(O)CCCCCN | inactive

Reference: PubChem BioAssay (NCATS)
